GALK inhibitor: inhibits human galactokinase | recombinant GALK, Kinase-Glo ATP luminescence, 1 h | Potency, µM (doses to about 57.5 µM), for the others: at the top dose activity, negative = inhibition, actives largely listed as inhibitors | 44,000 tested, under 10 active;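 note: plate controls were full GALK reaction for no effect and reaction lacking GALK for full effect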
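Luminescent ATP-depletion readout (Kinase-Glo Plus) after 1 h room-temperature incubation of human GALK (5 nM) with galactose 100 µM and ATP 35 µM, pH 8.0 HEPES/Mg2+ buffer; compounds tested in qHTS format.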
B2AR arrestin ag: ADRB2 beta-arrestin recruitment; HTLA Tango cells, beta-arrestin recruitment, luciferase luminescence, 18 h; Potency, µM (series often up to 46.1 µM), actives largely listed as activators; 44,000 tested, under 10 active;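 note: potency is the fitted concentration of half-maximal effect; 0% = DMSO and full agonism = EC100 isoproterenol or metaproterenol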
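Tango cell line, 1% FBS DMEM; cpd titration up to 46 microM; 18 hr, 37 degrees C, 5% CO2. Luciferin/ATP substrate mix added, 15 min RT, luminescence. %Activity, CRC fitting, curve-class categorization.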
DRV1 agonist: GPR32 (DRV1) agonism, beta-arrestin recruitment; O75388; CHO-K1 GPR32 beta-arrestin PathHunter luminescence, 90 min; zero percent set by DMSO-only wells; activation, % at 76.9 µM; 48,000 compounds, 2.5% hits; AID 1346428;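 active = activation of at least 60% and not above a set upper limit, about 1 call in 100 departs from these limits; inconclusive = activation of 40% to 60%, or above that upper limit; inactive = activation under 40%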; note: 0% is about no effect
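Engineered CHO-K1 line co-expressing GPR32-ProLink and EA-beta-arrestin. Compound treatment lasted 90 min at 37 °C. Luminescence was recorded after 1 h with substrate at ambient temperature, relative to DMSO basal wells.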
NTMT1 inh: blocks human N-terminal methyltransferase 1 activity; Q9BV86; NTMT1 MTase-Glo SAH luminescence, purified enzyme; Potency, µM (highest dose often 114 µM), inactives show at the top dose activity change, negative = inhibition, hits mostly inhibitors; 59,000 compounds, 2.5% hits;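 note: potency is the fitted concentration of half-maximal effect; plate controls were DMSO vehicle for no effect and no enzyme for full effect; nearly all actives have a fitted effect of over 65% in size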
Target sequence (Q9BV86 whole entry, looked up): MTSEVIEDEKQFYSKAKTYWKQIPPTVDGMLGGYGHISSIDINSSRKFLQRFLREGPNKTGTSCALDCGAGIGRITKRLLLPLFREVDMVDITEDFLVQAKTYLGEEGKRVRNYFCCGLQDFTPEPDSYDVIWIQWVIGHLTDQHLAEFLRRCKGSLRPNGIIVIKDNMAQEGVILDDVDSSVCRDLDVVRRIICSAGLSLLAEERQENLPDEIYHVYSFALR
GALC G270D up: enhancers of human galactocerebrosidase G270D mutant activity in cells; Potency, µM (doses to about 57.5 µM), hits mostly activators; 45,000 compounds, 0.1% hits; 145M-Twi-hGALC-G270D cells (Twitcher mouse brain line with human GALC G270D), HMU-beta-Gal fluorescence, 48 h; note: potency is the fitted concentration of half-maximal effect; 0% is about no effect; nearly all actives have a fitted effect of over 65% in size
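Fluorescence readout: HMU-β-gal cleavage by mutant GALC (0.1 mM final, citrate/phosphate pH 5.2 with 1 mg/mL taurocholate), stopped with carbonate/bicarbonate plus Triton X-100. Cells: murine Twitcher 145M-Twi expressing human G270D GALC; qHTS for activators.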
CLK4 inh: inhibits human CLK4 kinase in Kinase-Glo confirmation | shares compounds with NTMT1 inh | recombinant Clk4, Kinase-Glo ATP luminescence, 4.5 h | Potency, µM (top dose mostly 76.9 µM), for the others: at the highest dose activity, negative = inhibition, most hits filed as inhibitors | 90 compounds, 90% hits | AID 493204
Sfp qHTS opt: inhibitors of Bacillus subtilis Sfp PPTase, optimization followup. shares compounds with NTMT1 inh. purified Sfp PPTase enzyme activity, qHTS. Potency, µM (titrated, usually from 114 µM), without a hit: at the top dose activity change, negative = inhibition, most hits filed as inhibitors. 230 compounds, 78% hits. AID 540350
HM489 growth: Sfp PPTase inhibitors: growth inhibition of B. subtilis HM489 | AID 540353 | shares compounds with NTMT1 inh | 220 compounds, 50% hits | Potency, µM (doses to about 114 µM), for inactives: top-dose activity change, negative = inhibition, usual class: inhibitors | B. subtilis HM489 (acpS-) growth, BacTiter-Glo, 5 h
Sfp PPTase gel: inhibits B. subtilis Sfp PPTase in gel assay. purified Sfp PPTase, gel-based product detection. 220 compounds, 54% hits. Potency, µM (doses to about 250 µM), for inactives: at the top dose activity change, negative = inhibition, actives largely listed as inhibitors. AID 540355. shares compounds with NTMT1 inh
Sfp inh SAR2: inhibits B. subtilis Sfp PPTase in second SAR round; shares compounds with NTMT1 inh; purified Sfp enzyme, PPTase activity, qHTS; Potency, µM (top dose mostly 57.1 µM), inactives show at the highest dose activity change, negative = inhibition, usual class: inhibitors; 230 compounds, 87% hits; AID 602370
HSD17B4 inh: HSD17B4 (human) inhibition, HPGD counter-screen. 230 compounds, 10% hits. Potency, µM (top dose mostly 57.1 µM), inactives show at the top dose activity change, negative = inhibition, actives largely listed as inhibitors. shares compounds with NTMT1 inh. purified HSD17B4, estradiol/NAD+, NADH fluorescence
ALDH1A1 counter: ALDH1A1 (human) inhibition, HPGD counter-screen; Potency, µM (titrated, usually from 57.1 µM), for the others: top-dose activity change, negative = inhibition, actives largely listed as inhibitors; shares compounds with NTMT1 inh; 230 compounds, 93% hits; recombinant ALDH1A1, NADH fluorescence, propionaldehyde/NAD+
NNMT counter: counter-screen for NTMT1 inhibitors: human NNMT inhibition; shares compounds with NTMT1 inh; NNMT MTase-Glo luminescence, SAH detection; Potency, µM (titrated, usually from 57.1 µM), without a hit: at the top dose activity, negative = inhibition, usual class: inhibitors; 120 compounds, 10% hits
Target sequence (P40261 whole entry, looked up): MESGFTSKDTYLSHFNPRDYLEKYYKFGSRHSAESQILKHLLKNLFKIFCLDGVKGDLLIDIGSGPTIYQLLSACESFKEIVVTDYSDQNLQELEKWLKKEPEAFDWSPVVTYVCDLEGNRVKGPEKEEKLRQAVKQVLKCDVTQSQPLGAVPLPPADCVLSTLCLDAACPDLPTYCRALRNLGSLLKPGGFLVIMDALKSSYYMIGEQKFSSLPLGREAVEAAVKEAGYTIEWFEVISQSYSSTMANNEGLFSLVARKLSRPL
* hit, by the source's call; i = inactive; ? = inconclusive; . = no result shown; ! = not active in a repeat; [ ] = another dose, or the depositor's remark. This is a sample that favours compounds with a hit; in the whole collection about 3.6% have one here. Unless noted, calls come from the whole dose curve; as a rule, active = well fitted curve in the direction sought with a large enough effect; inconclusive = small, poorly fitted or top-dose-only effect, or another doubt; inactive = no such curve, though single readings can be large; an effect the other way counts as inactive or inconclusive.

SMILES | GALK inhibitor | B2AR arrestin ag | DRV1 agonist | NTMT1 inh | GALC G270D up | NNMT counter | others
C#C[C@]1(O)CC[C@H]2[C@@H]3CCc4cc(O)ccc4[C@H]3CC[C@@]21C | . | . | 34 | 11µM*! | i | .
CCOC(=O)c1c(-c2ccc(C)o2)csc1NC(=O)CSc1nnnn1-c1ccccc1 | . | . | . | 3.5µM* | . | .
S=C(Nc1cc(Cl)ccn1)N1CCN(c2cc(Cl)cc(Cl)c2)CC1 | . | . | . | . | . | . | Sfp qHTS opt=37µM*;HM489 growth=11µM*;Sfp PPTase gel=-59%;Sfp inh SAR2=18µM*;HSD17B4 inh=12%;ALDH1A1 counter=27µM*
CC(C)(C)OC(=O)N1CCN(c2cnc(NCc3ccc(-c4ccc(C#N)cc4)o3)nc2)CC1 | . | . | . | 2% | . | .
Cn1c(=O)c2c(nc(NCc3ccccc3)n2Cc2ccccc2)n(C)c1=O | 0% | i | 17 | -5% | i | .
COc1cc(/C=C/C(=O)OC[C@H]2O[C@@H](OC3CC(C)=C(C(=O)O)C(C)(C)C3)[C@H](O)[C@@H](O)[C@@H]2O)cc(OC)c1O (stereo not given in full) | . | . | . | 7%[29.8 µM] | . | .
S=C(Nc1cc(Cl)ccn1)N1CCN(c2ccc(Cl)cc2Cl)CC1 | . | . | . | ? | . | . | Sfp qHTS opt=?;HM489 growth=5.9µM*;Sfp PPTase gel=-20%;Sfp inh SAR2=36µM*;HSD17B4 inh=-4%;ALDH1A1 counter=24µM*
Cc1ccc(Nc2nnc(Cc3ccncc3)c3ccccc23)cc1Br | . | . | . | 1% | . | .
O=C(O)c1ccc2c(c1)C(=O)N([C@H](Cc1ccc([N+](=O)[O-])cc1)C(=O)O)C2=O | . | . | . | 2% | . | .
Cc1ccccc1C(=O)Nc1cccc(-c2cn3cccnc3n2)c1 | -2% | i | ? | -4% | i | .
O=C1CC2(CCCC2)[C@H](O)C(=O)N1CCCCN1CCN(c2ncccn2)CC1 | . | . | . | 5%[57.5 µM] | . | .
Cc1ccsc1CN(C)c1ncnc2ccc(-c3ccc(COC(=O)N(C)C)o3)cc12 | . | . | . | . | . | . | CLK4 inh=1.5µM*
Cc1ccc(-c2noc(-c3ccccc3NC(=O)C3CC(=O)N(c4cccc(C)c4)C3)n2)cc1 (stereo not given) | 0% | i | 6 | -27% | i | .
Cc1ccnc(NC(=S)N2CCN(c3cc(F)cc(Cl)c3)CC2)c1 | . | . | . | . | . | . | Sfp qHTS opt=1.2µM*;HM489 growth=15µM*;Sfp PPTase gel=10µM*;Sfp inh SAR2=1.6µM*;HSD17B4 inh=-21%;ALDH1A1 counter=7.6µM*

High-throughput results as filed in PubChem.
